Consider eleven compounds from ChEMBL document CHEMBL2218924, “A broad activity screen in support of a chemogenomic map for kinase signalling research and drug discovery” (Biochem J, 2013).

SMILES strings stand for the structures.

Assay [1] deals with T1, Aurora kinase C (Homo sapiens) (UniProt Q9UQB9).
T1 sequence (whole entry): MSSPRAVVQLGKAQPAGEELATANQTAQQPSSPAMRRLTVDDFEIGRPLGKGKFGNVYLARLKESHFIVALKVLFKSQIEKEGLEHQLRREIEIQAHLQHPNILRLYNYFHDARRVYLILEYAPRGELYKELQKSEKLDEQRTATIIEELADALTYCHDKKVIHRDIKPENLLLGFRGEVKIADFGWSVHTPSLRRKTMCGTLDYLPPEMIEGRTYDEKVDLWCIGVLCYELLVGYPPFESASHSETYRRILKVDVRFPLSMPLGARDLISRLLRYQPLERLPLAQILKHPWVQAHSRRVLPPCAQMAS
As to conditions: at 1 µM.

In assay [2] the target is Protein-tyrosine kinase 6 (Homo sapiens) (UniProt Q13882). The following applies: at 1 µM.
Chain of Protein-tyrosine kinase 6 (Homo sapiens) (Q13882 whole entry, looked up): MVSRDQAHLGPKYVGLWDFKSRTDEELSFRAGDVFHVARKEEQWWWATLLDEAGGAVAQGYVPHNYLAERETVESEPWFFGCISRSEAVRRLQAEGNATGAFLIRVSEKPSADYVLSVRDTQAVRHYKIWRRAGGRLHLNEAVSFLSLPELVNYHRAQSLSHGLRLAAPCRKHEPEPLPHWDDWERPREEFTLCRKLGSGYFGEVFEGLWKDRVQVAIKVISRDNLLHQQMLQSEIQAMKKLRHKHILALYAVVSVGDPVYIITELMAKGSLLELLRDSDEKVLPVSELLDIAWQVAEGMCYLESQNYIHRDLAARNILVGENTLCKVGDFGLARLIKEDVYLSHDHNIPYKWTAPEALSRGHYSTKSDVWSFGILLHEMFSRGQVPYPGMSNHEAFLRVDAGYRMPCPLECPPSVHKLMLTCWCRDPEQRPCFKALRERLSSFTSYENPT
Assay [3] shares this target. The following applies: at 10 µM.
For assay [4], the target named is Tyrosine-protein kinase BTK (Homo sapiens) (UniProt Q06187). The following applies: at 1 µM.
Chain of Tyrosine-protein kinase BTK (Homo sapiens) (Q06187 whole entry): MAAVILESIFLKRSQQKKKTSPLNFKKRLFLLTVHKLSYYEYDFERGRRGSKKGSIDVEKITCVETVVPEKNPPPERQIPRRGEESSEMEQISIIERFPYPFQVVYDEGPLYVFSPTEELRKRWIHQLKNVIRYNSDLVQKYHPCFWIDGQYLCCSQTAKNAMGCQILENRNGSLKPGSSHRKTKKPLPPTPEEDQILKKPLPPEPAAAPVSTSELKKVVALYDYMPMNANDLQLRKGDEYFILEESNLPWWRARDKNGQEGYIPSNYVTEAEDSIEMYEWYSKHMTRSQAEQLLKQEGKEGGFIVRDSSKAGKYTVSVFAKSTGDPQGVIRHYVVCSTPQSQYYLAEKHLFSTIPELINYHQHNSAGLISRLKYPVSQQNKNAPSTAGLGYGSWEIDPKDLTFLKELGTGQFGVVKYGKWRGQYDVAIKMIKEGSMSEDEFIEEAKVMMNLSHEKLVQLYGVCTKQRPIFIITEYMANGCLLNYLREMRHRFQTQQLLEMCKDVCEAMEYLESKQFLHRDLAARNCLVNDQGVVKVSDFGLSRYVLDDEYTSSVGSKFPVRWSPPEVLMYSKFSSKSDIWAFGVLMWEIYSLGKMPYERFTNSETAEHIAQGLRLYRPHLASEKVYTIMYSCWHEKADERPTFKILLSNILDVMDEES
The target is the same in assay [5]. The following applies: at 10 µM.
In assay [6] the target is Tyrosine-protein kinase ABL2 (Homo sapiens) (UniProt P42684). The following applies: at 10 µM.
Assay [7] concerns the target T1, Aurora kinase C (Homo sapiens). The following applies: at 10 µM.
The target of assay [8] is Tyrosine-protein kinase ABL1 (Homo sapiens) (UniProt P00519). The following applies: at 1 µM.
Chain of Tyrosine-protein kinase ABL1 (Homo sapiens) (P00519 whole entry): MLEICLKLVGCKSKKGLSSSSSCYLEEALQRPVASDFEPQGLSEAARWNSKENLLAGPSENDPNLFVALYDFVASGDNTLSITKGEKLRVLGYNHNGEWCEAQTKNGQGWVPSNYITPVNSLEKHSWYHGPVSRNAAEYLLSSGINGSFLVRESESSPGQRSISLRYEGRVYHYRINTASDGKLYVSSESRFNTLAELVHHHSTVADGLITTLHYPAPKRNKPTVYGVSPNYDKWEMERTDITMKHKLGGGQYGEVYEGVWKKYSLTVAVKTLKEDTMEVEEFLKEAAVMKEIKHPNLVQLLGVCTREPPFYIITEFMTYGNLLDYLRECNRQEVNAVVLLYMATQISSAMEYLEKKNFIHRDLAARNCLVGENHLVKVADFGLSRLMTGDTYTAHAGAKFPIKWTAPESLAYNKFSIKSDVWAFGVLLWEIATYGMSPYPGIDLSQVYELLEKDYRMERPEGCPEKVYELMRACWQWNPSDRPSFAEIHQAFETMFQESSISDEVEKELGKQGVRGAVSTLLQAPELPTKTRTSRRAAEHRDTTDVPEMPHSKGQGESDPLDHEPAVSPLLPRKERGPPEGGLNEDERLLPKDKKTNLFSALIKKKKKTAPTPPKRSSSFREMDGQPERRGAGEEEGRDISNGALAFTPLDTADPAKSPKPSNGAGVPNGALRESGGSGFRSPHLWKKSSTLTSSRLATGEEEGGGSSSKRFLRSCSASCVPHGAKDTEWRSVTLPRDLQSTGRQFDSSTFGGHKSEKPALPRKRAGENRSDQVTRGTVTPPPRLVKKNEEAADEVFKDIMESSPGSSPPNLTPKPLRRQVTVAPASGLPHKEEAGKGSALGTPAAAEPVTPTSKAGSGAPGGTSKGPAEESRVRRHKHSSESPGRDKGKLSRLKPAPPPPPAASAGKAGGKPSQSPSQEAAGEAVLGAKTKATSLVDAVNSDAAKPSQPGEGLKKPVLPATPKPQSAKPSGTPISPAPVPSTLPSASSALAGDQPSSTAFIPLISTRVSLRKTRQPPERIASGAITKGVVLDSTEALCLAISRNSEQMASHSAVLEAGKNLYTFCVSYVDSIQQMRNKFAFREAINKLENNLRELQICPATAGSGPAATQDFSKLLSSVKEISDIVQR
Assay [9] shares this target. As to conditions: at 10 µM.
Assay [10] deals with T2, Aurora kinase A (Homo sapiens) (UniProt O14965).
T2 sequence (whole entry): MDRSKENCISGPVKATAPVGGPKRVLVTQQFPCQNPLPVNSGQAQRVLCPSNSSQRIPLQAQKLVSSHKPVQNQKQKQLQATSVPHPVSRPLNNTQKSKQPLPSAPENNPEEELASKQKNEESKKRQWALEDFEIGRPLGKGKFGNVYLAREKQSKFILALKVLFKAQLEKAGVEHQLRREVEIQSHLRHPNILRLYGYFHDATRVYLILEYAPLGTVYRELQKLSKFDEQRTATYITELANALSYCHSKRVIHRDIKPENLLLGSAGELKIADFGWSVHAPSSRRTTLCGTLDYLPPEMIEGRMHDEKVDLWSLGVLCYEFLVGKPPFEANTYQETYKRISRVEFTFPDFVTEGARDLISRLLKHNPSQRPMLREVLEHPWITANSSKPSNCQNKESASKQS
As to conditions: at 1 µM.

Assay [11] addresses T2, Aurora kinase A (Homo sapiens). As to conditions: at 10 µM.
The target of assay [12] is Aurora kinase B (Homo sapiens) (UniProt Q96GD4). The following applies: at 1 µM.
Chain of Aurora kinase B (Homo sapiens) (Q96GD4 whole entry): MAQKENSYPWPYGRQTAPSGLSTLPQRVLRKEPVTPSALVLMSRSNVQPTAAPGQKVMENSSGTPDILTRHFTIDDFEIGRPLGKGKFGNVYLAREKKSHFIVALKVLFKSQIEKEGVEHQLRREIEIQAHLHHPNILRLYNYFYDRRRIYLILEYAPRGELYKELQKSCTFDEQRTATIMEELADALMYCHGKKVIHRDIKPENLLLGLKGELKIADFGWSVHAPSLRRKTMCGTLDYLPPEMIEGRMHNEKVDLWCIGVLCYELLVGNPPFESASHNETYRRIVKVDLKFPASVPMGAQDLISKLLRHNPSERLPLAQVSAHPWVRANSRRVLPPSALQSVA
Assay [13] shares this target. The following applies: at 10 µM.
The target in assay [14] is Tyrosine-protein kinase receptor UFO (Homo sapiens) (UniProt P30530). As to conditions: at 1 µM.
Chain of Tyrosine-protein kinase receptor UFO (Homo sapiens) (P30530 whole entry): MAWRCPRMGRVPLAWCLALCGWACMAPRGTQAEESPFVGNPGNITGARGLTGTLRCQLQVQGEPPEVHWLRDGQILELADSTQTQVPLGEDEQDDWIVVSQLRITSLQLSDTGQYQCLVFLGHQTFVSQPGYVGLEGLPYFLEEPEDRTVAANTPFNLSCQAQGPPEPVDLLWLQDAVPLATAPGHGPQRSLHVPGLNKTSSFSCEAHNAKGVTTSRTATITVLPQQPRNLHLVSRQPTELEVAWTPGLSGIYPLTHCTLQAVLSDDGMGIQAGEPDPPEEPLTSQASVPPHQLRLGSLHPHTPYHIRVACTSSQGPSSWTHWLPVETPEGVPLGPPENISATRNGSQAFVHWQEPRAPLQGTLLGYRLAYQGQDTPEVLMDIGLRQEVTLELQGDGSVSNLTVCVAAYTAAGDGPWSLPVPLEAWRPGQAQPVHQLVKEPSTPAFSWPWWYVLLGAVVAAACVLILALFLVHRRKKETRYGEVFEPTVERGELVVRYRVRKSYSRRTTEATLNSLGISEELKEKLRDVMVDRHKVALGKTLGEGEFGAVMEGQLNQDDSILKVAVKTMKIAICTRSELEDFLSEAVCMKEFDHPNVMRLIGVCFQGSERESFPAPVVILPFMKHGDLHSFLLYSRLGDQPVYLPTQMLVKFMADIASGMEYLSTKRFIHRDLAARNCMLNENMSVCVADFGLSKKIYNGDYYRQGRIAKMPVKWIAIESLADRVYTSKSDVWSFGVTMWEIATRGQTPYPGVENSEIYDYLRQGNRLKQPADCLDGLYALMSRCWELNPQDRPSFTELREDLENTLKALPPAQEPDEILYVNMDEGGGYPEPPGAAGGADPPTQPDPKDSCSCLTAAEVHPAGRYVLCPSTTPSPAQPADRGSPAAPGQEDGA
Assay [15] has the same target. The following applies: at 10 µM.
For assay [16], the target named is T3, Mitogen-activated protein kinase kinase kinase 5 (Homo sapiens) (UniProt Q99683).
T3 sequence (whole entry): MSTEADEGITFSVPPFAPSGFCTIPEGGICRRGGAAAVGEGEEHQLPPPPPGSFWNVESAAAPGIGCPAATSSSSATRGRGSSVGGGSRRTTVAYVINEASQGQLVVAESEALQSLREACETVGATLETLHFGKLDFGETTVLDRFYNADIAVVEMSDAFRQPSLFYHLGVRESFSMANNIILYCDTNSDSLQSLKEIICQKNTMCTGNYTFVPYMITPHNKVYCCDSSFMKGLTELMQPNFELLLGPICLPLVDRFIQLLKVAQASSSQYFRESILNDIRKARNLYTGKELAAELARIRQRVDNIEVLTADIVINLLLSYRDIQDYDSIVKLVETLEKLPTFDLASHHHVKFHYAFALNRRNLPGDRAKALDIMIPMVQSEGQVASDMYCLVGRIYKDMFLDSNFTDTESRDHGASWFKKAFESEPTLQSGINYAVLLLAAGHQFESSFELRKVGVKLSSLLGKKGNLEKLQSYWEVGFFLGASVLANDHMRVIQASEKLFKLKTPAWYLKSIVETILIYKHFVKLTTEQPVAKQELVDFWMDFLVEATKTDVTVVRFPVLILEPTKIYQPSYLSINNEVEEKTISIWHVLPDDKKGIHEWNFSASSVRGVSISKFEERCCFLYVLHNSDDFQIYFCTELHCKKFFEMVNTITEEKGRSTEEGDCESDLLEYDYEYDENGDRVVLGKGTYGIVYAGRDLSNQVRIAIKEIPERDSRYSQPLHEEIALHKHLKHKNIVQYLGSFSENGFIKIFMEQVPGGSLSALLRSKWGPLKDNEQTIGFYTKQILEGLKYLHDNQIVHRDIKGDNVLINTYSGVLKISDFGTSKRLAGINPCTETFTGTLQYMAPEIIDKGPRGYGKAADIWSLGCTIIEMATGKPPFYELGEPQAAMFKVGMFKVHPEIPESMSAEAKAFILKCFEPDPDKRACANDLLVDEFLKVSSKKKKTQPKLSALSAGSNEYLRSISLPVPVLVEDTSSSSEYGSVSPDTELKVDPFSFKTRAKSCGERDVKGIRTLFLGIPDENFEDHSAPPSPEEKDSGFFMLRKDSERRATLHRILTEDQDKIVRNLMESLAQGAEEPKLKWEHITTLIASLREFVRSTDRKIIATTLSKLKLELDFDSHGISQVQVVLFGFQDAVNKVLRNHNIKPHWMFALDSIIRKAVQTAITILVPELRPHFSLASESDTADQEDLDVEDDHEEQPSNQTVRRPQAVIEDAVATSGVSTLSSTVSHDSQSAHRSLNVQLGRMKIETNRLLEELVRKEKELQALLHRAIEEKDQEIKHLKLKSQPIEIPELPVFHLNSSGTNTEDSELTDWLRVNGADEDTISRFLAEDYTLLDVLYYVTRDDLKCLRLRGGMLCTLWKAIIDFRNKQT
The following applies: at 10 µM.

In assay [17] the target is Tyrosine-protein kinase ABL2 (Homo sapiens) (UniProt P42684). As to conditions: at 1 µM.
Assay [18] addresses Tyrosine-protein kinase Blk (Homo sapiens) (UniProt P51451). The following applies: at 1 µM.
The target is the same in assay [19]. As to conditions: at 10 µM.

Chain of Tyrosine-protein kinase Blk (Homo sapiens) (P51451 2-505 limits assumed): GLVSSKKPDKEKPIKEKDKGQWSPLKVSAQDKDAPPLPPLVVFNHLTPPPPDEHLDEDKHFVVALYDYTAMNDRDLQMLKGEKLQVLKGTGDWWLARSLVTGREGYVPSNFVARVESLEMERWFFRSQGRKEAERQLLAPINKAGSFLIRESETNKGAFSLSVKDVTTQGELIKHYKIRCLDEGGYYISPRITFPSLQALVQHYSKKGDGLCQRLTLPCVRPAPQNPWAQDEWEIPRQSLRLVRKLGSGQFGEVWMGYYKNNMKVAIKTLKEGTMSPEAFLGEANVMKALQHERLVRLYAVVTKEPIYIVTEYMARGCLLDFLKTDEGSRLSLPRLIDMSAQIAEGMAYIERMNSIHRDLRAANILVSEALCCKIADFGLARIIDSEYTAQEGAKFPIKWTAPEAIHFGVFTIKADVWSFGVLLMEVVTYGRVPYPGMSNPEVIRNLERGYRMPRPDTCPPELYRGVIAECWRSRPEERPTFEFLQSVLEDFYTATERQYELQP

As to `CCOc1nc(NC(=O)Cc2cc(OC)ccc2OC)cc(N)c1C#N`, the residual activity was determined as 78% in assay [1]; 60% in assay [2]; 50% in assay [3]; 81% in assay [4]; 78% in assay [5].
`O=S(=O)(c1cccc2cnccc12)N1CCCNCC1`: the residual activity in [6] was 80%; in [7], 59%.
Regarding `O=C(Nc1ccc(Cl)cc1)c1ccccc1NCc1ccncc1`, the residual activity in assay [8] was determined as 81%; in assay [9] it was 52%; in assay [10], 39%; in assay [11], 18%; in [12], 100%; in assay [13], 37%. The residual activity was determined as 70% in assay [7], 21% in assay [2] and 1% in assay [3].
Turning to `CCN1/C(=C/C(C)=O)Sc2ccc(OC)cc21`, the residual activity in [9] turned out to be 79%; in assay [6] it was 81%; in assay [13] it was 122%; in [14] it was 77%; in assay [15], 75%.
With `Fc1ccc(-c2nc3n(c2-c2ccncc2)CCS3)cc1`, the residual activity in assay [16] was found to be 83%; in assay [17] it was 96%; in assay [6] it was 77%; in assay [1], 98%; in assay [7] it was 95%; in assay [4] it was 100%. In addition, the residual activity in [5] stood at 98%.
For the compound `O=C1Cc2c([nH]c3ccc(Br)cc23)-c2ccccc2N1`, the residual activity in assay [8] is 64%; in [9] it was 39%; in assay [17], 76%; in assay [6], 45%; in assay [10] it was 97%; in [11], 66%. Also, the residual activity was found to be 69% in assay [12]; 15% in assay [13]; 76% in assay [1]; 71% in assay [7]; 95% in assay [2]; 72% in assay [3].
Take `Cc1cc(C)c(/C=C2\C(=O)Nc3ccccc32)[nH]1`: the residual activity in assay [12] was 6%; in assay [13], 0%; in [14], 31%; in assay [15], 21%; in assay [2], 103%; in [3], 104%. In addition, the residual activity stood at 65% in [18] and 32% in assay [19].
With `CC(C)[C@H](CO)Nc1nc(Nc2cc(N)cc(Cl)c2)c2ncn(C(C)C)c2n1`, the residual activity in assay [8] is 75%; in [9], 15%; in [17] it was 62%; in assay [6], 8%; in assay [10], 70%; in assay [11], 47%. The residual activity was found to be 14% in assay [12]; 2% in assay [13]; 91% in assay [1]; 52% in assay [7]; 80% in [14]; 20% in assay [15]. Besides, the residual activity in [2] is 96%; in [3], 83%; in [4] it was 48%; in assay [5], 5%.
`O=S(=O)(NCCNC/C=C/c1ccc(Br)cc1)c1cccc2cnccc12`: the residual activity in assay [12] is 43%; in [13], 8%; in assay [1], 80%; in [7], 22%; in assay [19] it was 76%.
For `CCOC(=O)c1c(C)[nH]c(/C=C2\C(=O)Nc3ccccc32)c1C`, the residual activity came to 74% in assay [12]; 61% in assay [13]; 84% in assay [14]; 81% in assay [15]; 89% in [18]; 57% in assay [19].
Consider `O=C(Nc1nc2ccccc2n1CCN1CCOCC1)c1cccc([N+](=O)[O-])c1`, for which the residual activity in [16] is 110%; in assay [17], 100%; in [10], 101%; in assay [11] it was 103%; in assay [12], 100%; in assay [13], 40%. The residual activity in assay [14] is 75%; in [15], 78%; in assay [4], 100%; in [5] it was 109%; in assay [18], 111%; in [19], 100%.
